We go through 40 compounds from PubChem BioAssay.

Activity calls are given as the source filed them. No rule for the calls is given here.

Chain of Botulinum neurotoxin type A (Clostridium botulinum) (P0DPI0 whole entry, looked up): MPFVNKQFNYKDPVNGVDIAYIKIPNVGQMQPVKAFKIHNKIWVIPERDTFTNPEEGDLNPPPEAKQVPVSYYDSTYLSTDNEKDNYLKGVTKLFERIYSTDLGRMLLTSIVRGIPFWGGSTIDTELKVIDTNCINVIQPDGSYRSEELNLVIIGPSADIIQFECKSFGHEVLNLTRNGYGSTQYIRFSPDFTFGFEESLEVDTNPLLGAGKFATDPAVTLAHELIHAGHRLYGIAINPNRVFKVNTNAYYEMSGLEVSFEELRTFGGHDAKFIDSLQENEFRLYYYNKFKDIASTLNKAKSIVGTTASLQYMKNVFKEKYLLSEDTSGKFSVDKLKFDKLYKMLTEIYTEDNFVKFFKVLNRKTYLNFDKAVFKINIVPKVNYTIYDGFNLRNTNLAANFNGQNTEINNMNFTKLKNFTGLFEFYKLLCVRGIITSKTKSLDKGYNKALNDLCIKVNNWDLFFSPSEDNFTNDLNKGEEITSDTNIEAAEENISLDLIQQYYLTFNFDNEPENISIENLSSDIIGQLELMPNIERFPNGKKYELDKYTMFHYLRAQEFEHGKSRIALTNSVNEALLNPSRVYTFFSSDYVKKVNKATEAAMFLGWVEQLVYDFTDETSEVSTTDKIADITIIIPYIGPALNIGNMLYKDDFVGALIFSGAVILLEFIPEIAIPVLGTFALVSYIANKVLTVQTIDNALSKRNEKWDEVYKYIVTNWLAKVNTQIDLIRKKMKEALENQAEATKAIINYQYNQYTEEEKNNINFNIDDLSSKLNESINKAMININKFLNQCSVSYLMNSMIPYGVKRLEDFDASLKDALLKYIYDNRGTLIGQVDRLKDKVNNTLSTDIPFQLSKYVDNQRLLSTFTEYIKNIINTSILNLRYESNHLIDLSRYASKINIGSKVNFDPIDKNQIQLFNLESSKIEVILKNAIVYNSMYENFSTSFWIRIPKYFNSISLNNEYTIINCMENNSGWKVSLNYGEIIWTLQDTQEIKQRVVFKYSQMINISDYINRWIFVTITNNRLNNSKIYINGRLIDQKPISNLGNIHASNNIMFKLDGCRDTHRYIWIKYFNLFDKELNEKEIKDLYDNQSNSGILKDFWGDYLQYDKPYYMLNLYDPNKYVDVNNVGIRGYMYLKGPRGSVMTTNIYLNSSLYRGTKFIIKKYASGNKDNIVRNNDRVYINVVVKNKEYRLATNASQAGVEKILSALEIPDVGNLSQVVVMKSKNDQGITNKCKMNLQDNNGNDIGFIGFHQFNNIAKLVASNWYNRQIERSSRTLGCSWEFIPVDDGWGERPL

This assay addresses Botulinum neurotoxin type A (Clostridium botulinum) (UniProt P0DPI0). Nature of the assay: BoNT/A light chain protease inhibitors, biochemical, multiplex microsphere flow cytometry, validation set (AID 588460). To be noted: at 10 µM, stronger effect = higher value.
Take `O=C1ON=C(c2ccc(Cl)cc2)/C1=C/c1ccc(O)cc1`: the inhibition (as a rule, the relative decrease from the control value, in per cent) was -2.3% (inactive).

Turning to `CC(C)COc1ccc(Cc2cnc(N)nc2N)cc1`, the inhibition was 2% (inactive).

For `COc1ccc2c(c1)c(=O)oc1cc3occ(C(C)(C)C)c3cc12`, the inhibition was 1.4% (inactive).

As for `Cc1ccc(-n2cc(CNCCN3CCOC3=O)c(-c3ccc(F)cc3)n2)cc1`, the inhibition was 1.5% (inactive).

As for `COc1ccc(CN2CCCCC2C(=O)Nc2ccc(OC)c(OCC(C)C)c2)cc1OC` (stereo not given), the inhibition is 0.2% (inactive).

For the compound `CCOC(=O)C(NC(C)=O)C(O)c1ccc([N+](=O)[O-])cc1` (stereo not given), the inhibition was 2.6% (inactive).

On to `CCN(CC)c1ccc([C@H]2[C@@H]3CCCC[C@]3(O)CCN2CC(=O)NCc2ccco2)cc1`, for which the inhibition was 0.9% (inactive).

For `CC1(C)CC(NCc2ccccc2)CCO1` (stereo not given), the inhibition is 5.6% (inactive).

On to `CN1C(C(=O)Nc2ccccn2)=C(O)c2sccc2S1(=O)=O`, for which the inhibition was -0.2% (inactive).

On to `Oc1ccc(Oc2ncc(Cl)cc2Cl)cc1`, for which the inhibition was -0.7% (inactive).

On to `COc1ccc(-c2c[n+](CC(=O)OC3CC(C)CCC3C(C)C)c3n2CCC3)cc1` (stereo not given), for which the inhibition is 0.1% (inactive).

`COc1ccc2c(c1)c(CC(=O)O)c(C)n2C(=O)c1ccc(Cl)cc1`: the inhibition is -1.5% (inactive).

Consider `CN(C)c1nc(N(C)C)nc(N(C)C)n1`, for which the inhibition is 2.6% (inactive).

In the case of `OCC1(CCOc2ccccc2)CCN(CCCn2cccn2)CC1`, the inhibition was -1% (inactive).

Regarding `Cc1ccc(C2=NOC(=O)/C2=C\C=C\c2ccccc2)cc1`, the inhibition is 1% (inactive).

With `Cc1oc2cc(O)ccc2c(=O)c1Oc1ccccc1Br`, the inhibition is -0.5% (inactive).

In the case of `COC1CCCCC1Nc1ccc(C)c(C)c1` (stereo not given), the inhibition was -0.1% (inactive).

With `CCOC(=O)C(NC(=O)CCC(=O)Nc1ccc(S(N)(=O)=O)cc1)C(O)c1ccccc1` (stereo not given), the inhibition was -1% (inactive).

`Cc1ccnc2c1NC(=O)c1cccnc1N2C1CC1`: the inhibition is -0.1% (inactive).

On to `O=Cc1ccccc1Oc1ccccc1`, for which the inhibition is -2.2% (inactive).

For `COc1cccc(C2CC(=O)C3=C(C2)Nc2ccccc2N(C(=O)CCC(=O)O)C3c2ccc(F)cc2)c1` (stereo not given), the inhibition was 0.4% (inactive).

As for `CC(=O)Oc1ccc(C(c2ccc(OC(C)=O)cc2)c2ccccn2)cc1`, the inhibition is -0.3% (inactive).

As to `COc1ccc(-c2coc3c(CN4CCOCC4)c(O)ccc3c2=O)cc1`, the inhibition is 0.6% (inactive).

As to `COc1ccc2nc(NC(=O)Nc3ccccc3)sc2c1`, the inhibition is -2.6% (inactive).

In the case of `COCC(C)NC(=O)c1ccc(CN2CCc3ccccc3C2)cc1` (stereo not given), the inhibition was 0% (inactive).

Regarding `CCCCOn1c(C)c(C(C)=O)c2c3no[n+]([O-])c3ccc21`, the inhibition was 0.2% (inactive).

In the case of `O=C(NO)c1ccccc1O`, the inhibition was 2% (inactive).

Regarding `Cc1cc(=O)[nH]c(=S)[nH]1`, the inhibition was -3.3% (inactive).

As for `Cc1ccc(CN2CCN(CCCc3ccccc3)CC2CCO)cc1` (stereo not given), the inhibition was -0.2% (inactive).

As for `CCN(CC)C(=O)N1CCN(C)CC1`, the inhibition is -0.7% (inactive).

Turning to `O=C1NC2(Nc3ccccc31)C(=O)Nc1ccc(Br)cc12` (stereo not given), the inhibition was -1% (inactive).

As for `COc1ccc(C(=O)/C=C2/c3ccccc3CC(C)(C)N2C)cc1`, the inhibition is -1.8% (inactive).

Turning to `CCOC(=O)C1C(=O)CC(C)(O)C(C(=O)OCC)C1/C=C/c1ccccc1` (stereo not given), the inhibition was 1% (inactive).

Regarding `CC(C)C[C@H](NC(=O)[C@@H]1Cc2ccccc2CN1C(=O)OC(C)(C)C)C(=O)NCC1CCC(C(=O)O)CC1` (stereo not given in full), the inhibition is 0.3% (inactive).

As for `O=C(COc1ccccc1)N1CCN(c2ccccc2)CC1`, the inhibition is 0% (inactive).

Consider `CC1(C)Cc2ccccc2-c2nc(-c3ccccc3)oc(=O)c21`, for which the inhibition is 0% (inactive).

For the compound `COC(=O)CSc1nc2ccc(N)cc2s1`, the inhibition is -1% (inactive).

Take `Oc1[nH]c2ccccc2c1C1=NCCCC1`: the inhibition was -0.1% (inactive).

For `COC(=O)C1=C(C)N(Cc2ccco2)C(=O)/C1=C\c1ccc([N+](=O)[O-])cc1`, the inhibition is -0.6% (inactive).

On to `O=C(NCCc1cccc(F)c1)[C@@H]1CSC2c3ccccc3C(=O)N21` (stereo not given in full), for which the inhibition was -0.3% (inactive).
